Assay [1] concerns the target T1, Inhibitor of nuclear factor kappa-B kinase subunit epsilon (Homo sapiens) (UniProt Q14164).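 Note: reported values are averaged percent inhibition figures against human IKKε.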
T1 sequence (whole entry): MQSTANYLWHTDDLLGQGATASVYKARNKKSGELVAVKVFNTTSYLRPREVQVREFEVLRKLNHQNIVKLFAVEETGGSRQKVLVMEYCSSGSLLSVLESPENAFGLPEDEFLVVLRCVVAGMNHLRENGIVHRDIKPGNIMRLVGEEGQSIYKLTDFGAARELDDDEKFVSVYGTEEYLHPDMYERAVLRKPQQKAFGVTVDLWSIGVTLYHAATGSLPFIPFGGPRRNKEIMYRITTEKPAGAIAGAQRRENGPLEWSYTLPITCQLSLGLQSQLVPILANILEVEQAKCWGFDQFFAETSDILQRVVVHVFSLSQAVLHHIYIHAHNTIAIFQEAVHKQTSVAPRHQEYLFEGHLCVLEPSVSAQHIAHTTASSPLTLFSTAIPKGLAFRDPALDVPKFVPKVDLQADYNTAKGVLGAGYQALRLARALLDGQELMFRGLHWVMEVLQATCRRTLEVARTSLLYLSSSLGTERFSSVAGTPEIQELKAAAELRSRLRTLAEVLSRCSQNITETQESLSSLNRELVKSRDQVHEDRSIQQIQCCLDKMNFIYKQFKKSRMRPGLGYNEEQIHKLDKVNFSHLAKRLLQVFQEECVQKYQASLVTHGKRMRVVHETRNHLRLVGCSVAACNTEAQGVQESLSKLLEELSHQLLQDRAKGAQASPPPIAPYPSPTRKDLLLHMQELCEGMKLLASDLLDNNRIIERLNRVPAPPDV
The conditions noted are these: at 1 µM.

Assay [2] addresses T2, Serine/threonine-protein kinase Nek1 (Homo sapiens) (UniProt Q96PY6).
T2 sequence (whole entry): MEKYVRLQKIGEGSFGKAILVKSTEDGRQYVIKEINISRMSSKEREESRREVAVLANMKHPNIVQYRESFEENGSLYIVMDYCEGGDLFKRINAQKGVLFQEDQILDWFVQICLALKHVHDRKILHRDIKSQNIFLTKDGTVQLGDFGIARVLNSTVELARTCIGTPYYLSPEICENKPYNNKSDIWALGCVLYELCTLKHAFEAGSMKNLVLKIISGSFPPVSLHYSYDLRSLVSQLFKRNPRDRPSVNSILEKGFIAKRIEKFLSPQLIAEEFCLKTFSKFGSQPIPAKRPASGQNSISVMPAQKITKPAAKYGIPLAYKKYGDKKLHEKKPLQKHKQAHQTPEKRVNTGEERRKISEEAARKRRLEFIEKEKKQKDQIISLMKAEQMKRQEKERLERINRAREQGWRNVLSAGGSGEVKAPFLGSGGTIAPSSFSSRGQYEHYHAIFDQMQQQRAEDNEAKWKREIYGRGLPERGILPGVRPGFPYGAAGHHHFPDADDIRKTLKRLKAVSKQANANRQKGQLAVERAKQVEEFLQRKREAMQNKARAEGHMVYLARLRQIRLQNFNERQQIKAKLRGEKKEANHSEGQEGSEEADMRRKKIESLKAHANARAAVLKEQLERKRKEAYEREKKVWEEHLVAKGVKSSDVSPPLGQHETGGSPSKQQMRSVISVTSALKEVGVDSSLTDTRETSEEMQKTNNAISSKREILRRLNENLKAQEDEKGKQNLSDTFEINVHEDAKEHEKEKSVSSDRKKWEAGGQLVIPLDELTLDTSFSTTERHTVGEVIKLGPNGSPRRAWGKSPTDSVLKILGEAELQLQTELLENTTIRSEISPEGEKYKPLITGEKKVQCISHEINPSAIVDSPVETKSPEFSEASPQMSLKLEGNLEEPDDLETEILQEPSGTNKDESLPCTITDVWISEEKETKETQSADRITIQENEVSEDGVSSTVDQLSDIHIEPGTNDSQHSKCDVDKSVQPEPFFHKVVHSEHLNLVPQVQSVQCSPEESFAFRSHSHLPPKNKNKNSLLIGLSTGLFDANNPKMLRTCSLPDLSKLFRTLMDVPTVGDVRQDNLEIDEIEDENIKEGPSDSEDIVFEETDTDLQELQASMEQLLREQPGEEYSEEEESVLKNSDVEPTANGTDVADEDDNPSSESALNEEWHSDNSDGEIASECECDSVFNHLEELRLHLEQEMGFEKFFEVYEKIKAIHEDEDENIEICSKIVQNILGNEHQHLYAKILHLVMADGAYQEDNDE
The following applies: at 0.1 µM.

For assay [3], the target named is T2, Serine/threonine-protein kinase Nek1 (Homo sapiens). The conditions noted are these: at 1 µM.
Assay [4] deals with T3, Serine/threonine-protein kinase Nek2 (Homo sapiens) (UniProt P51955).
T3 sequence (whole entry): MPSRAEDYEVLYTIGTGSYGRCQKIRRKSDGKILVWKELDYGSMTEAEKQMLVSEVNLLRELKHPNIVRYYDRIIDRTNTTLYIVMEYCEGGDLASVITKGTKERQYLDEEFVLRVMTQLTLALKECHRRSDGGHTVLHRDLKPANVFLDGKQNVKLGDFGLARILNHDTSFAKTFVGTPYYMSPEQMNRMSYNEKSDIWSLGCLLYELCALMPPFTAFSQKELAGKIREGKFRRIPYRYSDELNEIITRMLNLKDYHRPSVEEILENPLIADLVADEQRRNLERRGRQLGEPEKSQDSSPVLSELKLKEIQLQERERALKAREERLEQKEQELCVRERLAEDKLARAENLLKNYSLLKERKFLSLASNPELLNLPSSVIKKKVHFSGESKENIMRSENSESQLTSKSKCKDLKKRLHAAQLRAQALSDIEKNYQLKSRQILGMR
The conditions noted are these: at 0.1 µM.

Assay [5] has as its target T3, Serine/threonine-protein kinase Nek2 (Homo sapiens). The following applies: at 1 µM.
The target of assay [6] is Serine/threonine-protein kinase Nek6 (Homo sapiens) (UniProt Q9HC98). The following applies: at 0.1 µM.
Serine/threonine-protein kinase Nek6 (Homo sapiens), sequence (Q9HC98 whole entry): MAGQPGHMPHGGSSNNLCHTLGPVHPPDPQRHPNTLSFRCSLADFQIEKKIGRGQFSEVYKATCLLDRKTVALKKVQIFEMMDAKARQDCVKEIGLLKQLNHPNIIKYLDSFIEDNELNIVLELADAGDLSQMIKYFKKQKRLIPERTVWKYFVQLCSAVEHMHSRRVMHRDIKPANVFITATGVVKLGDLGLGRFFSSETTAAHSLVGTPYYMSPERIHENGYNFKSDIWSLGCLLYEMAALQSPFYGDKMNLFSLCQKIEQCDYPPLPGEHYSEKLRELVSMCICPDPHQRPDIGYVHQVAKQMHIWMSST
The target is the same in assay [7]. The conditions noted are these: at 1 µM.
Assay [8] has as its target Serine/threonine-protein kinase Nek7 (Homo sapiens) (UniProt Q8TDX7). The conditions noted are these: at 0.1 µM.
For assay [9] the target is unchanged. The conditions noted are these: at 1 µM.
The target in assay [10] is T4, Serine/threonine-protein kinase Nek9 (Homo sapiens) (UniProt Q8TD19).
T4 sequence (whole entry): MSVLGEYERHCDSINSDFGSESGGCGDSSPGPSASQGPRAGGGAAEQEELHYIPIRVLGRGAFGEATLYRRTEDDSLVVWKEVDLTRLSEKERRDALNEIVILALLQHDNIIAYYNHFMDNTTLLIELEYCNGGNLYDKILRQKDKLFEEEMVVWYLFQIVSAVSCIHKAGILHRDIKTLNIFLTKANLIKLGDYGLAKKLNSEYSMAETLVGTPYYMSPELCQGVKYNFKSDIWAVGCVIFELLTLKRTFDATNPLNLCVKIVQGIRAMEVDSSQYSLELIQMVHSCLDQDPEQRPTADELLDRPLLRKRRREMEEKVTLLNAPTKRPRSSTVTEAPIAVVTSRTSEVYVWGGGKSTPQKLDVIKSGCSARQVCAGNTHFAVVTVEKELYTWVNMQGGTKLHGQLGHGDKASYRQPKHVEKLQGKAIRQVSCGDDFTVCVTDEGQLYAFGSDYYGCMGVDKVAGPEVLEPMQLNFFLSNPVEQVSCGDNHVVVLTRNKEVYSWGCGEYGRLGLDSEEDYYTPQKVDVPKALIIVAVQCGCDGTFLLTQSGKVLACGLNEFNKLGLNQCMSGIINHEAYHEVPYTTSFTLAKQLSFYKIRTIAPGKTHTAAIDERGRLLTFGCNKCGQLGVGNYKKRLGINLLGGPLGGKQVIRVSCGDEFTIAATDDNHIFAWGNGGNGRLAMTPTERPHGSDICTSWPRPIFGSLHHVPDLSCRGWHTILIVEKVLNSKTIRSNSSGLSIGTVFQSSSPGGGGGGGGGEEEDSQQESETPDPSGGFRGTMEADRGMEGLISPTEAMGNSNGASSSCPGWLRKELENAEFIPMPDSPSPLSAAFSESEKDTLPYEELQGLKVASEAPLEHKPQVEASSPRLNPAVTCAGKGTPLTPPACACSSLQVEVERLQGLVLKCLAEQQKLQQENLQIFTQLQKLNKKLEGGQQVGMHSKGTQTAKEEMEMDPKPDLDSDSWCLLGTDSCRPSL
The conditions noted are these: at 0.1 µM.

In assay [11] the target is T4, Serine/threonine-protein kinase Nek9 (Homo sapiens). The conditions noted are these: at 1 µM.
The target in assay [12] is Serine/threonine-protein kinase PLK1 (Homo sapiens) (UniProt P53350). The following applies: at 0.1 µM.
Serine/threonine-protein kinase PLK1 (Homo sapiens), sequence (P53350 whole entry): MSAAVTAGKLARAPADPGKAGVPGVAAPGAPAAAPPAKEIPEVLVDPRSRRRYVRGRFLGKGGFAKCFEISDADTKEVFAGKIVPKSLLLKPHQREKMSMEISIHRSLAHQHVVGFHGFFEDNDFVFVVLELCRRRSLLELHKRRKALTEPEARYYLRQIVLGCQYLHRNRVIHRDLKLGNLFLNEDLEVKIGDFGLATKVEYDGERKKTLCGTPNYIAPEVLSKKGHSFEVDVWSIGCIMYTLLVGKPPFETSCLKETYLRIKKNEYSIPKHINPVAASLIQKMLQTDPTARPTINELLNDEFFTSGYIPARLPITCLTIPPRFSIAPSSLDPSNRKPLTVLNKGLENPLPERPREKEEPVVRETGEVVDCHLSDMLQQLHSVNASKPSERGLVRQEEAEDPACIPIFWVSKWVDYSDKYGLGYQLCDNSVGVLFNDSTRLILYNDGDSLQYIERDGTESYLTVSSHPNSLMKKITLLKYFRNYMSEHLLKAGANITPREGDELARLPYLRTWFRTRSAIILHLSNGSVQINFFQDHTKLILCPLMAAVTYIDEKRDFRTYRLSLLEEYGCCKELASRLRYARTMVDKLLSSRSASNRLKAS
The target is the same in assay [13]. The following applies: at 1 µM.
Assay [14] has as its target T5, Dual specificity protein kinase TTK (Homo sapiens) (UniProt P33981).
T5 sequence (whole entry): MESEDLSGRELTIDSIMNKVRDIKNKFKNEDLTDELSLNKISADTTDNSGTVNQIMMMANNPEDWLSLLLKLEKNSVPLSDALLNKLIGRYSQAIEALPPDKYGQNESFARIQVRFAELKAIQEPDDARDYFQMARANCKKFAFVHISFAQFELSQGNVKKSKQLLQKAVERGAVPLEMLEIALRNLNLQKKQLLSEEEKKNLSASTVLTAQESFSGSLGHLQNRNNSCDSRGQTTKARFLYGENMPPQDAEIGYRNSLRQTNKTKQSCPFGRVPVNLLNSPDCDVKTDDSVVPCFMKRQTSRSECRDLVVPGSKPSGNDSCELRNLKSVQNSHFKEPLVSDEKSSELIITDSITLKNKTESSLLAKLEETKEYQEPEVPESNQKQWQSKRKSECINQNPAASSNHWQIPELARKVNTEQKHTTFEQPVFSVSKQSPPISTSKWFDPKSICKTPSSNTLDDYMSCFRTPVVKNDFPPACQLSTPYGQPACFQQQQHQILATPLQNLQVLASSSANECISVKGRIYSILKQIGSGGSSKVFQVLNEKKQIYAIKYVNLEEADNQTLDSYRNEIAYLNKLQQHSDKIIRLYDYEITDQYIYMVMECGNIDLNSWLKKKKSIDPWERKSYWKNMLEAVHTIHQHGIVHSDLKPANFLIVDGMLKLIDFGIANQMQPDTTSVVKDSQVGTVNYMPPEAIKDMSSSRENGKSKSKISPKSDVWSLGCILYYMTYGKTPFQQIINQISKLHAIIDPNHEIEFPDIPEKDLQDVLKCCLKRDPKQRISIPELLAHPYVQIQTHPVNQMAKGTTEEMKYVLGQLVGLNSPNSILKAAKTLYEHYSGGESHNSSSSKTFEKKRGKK
The conditions noted are these: at 0.1 µM.

Assay [15] relates to T6, Receptor-type tyrosine-protein kinase FLT3 (Homo sapiens), P36888 [D835Y].
T6 sequence (whole entry): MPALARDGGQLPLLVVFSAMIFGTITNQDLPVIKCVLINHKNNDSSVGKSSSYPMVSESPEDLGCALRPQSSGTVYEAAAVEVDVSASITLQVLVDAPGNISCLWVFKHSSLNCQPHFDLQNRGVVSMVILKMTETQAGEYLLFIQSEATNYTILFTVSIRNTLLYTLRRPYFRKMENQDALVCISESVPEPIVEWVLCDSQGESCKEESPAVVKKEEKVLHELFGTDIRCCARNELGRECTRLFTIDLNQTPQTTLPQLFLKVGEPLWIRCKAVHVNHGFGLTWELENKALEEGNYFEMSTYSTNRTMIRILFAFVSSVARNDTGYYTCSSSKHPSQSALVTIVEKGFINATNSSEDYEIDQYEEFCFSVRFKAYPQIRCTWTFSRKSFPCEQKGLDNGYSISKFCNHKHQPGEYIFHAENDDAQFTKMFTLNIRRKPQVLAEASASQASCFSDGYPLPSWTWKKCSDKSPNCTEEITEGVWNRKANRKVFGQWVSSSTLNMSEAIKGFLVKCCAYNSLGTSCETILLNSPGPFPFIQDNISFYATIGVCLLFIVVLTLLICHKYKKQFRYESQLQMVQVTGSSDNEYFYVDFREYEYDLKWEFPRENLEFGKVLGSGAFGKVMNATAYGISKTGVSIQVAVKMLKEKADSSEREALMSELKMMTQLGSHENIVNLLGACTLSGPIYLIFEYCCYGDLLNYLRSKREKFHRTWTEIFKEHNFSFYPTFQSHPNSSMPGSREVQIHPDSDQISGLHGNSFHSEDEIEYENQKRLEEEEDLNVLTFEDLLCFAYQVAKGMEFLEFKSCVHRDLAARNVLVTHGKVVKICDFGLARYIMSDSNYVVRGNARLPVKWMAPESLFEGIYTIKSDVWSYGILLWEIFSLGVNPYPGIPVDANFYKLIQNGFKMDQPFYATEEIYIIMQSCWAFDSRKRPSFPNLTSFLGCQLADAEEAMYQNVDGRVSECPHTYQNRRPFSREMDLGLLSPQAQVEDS
The following applies: at 1 µM.

Assay [16] has as its target Vascular endothelial growth factor receptor 3 (Homo sapiens) (UniProt P35916). The following applies: at 0.1 µM.
Assay [17] has the same target. The following applies: at 1 µM.
Assay [18] concerns the target Macrophage colony-stimulating factor 1 receptor (Homo sapiens) (UniProt P07333). The conditions noted are these: at 0.1 µM.
For assay [19] the target is unchanged. The conditions noted are these: at 1 µM.
The target in assay [20] is Tyrosine-protein kinase Fyn (Homo sapiens) (UniProt P06241). The conditions noted are these: at 0.1 µM.
Tyrosine-protein kinase Fyn (Homo sapiens), sequence (P06241 2-537 limits assumed): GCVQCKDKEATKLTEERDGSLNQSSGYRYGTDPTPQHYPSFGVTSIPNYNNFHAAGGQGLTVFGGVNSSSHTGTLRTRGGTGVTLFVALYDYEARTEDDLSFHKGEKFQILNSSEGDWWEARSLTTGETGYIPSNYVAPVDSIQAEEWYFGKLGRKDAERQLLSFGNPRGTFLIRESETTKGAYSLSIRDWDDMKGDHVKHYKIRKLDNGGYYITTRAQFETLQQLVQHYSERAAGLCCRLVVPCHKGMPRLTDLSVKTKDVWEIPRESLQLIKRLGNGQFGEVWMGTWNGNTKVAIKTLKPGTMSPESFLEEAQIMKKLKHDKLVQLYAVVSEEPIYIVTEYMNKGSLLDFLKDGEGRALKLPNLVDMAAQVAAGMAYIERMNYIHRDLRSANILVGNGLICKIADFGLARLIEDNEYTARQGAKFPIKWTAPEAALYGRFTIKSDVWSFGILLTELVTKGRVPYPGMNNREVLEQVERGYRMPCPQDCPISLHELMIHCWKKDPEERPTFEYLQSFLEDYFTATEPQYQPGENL

The record followed here is ChEMBL document CHEMBL1961873, “Compounds: GSK PKIS; Assays: Nanosyn kinase panel” (2012).

The inhibition is the drop in the measured response relative to a control, in per cent.

Macrophage colony-stimulating factor 1 receptor (Homo sapiens), sequence (P07333 whole entry): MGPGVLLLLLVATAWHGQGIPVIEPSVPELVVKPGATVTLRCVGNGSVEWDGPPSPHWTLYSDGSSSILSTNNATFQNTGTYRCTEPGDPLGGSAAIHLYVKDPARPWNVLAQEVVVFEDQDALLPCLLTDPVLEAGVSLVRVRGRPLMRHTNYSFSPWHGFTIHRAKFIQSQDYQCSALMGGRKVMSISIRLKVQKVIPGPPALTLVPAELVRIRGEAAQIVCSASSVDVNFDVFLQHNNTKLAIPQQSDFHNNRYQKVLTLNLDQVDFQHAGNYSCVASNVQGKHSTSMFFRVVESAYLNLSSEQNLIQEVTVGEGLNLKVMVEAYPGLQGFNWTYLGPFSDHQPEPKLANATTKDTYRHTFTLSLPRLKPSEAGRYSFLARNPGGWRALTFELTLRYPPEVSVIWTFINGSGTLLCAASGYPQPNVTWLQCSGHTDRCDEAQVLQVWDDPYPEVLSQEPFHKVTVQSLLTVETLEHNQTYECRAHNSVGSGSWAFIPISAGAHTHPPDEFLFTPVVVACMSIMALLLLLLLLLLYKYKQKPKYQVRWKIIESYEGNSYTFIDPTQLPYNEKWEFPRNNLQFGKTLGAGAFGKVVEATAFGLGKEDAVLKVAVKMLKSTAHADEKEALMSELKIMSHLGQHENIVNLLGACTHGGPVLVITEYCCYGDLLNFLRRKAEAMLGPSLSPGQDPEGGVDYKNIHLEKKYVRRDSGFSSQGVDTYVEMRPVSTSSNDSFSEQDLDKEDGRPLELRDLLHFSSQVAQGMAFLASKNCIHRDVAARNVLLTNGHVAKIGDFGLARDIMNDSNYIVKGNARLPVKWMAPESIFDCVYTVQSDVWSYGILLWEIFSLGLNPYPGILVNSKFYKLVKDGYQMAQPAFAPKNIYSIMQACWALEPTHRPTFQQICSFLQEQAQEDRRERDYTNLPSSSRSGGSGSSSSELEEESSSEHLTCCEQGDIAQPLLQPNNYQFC
Serine/threonine-protein kinase Nek7 (Homo sapiens), sequence (Q8TDX7 whole entry, looked up): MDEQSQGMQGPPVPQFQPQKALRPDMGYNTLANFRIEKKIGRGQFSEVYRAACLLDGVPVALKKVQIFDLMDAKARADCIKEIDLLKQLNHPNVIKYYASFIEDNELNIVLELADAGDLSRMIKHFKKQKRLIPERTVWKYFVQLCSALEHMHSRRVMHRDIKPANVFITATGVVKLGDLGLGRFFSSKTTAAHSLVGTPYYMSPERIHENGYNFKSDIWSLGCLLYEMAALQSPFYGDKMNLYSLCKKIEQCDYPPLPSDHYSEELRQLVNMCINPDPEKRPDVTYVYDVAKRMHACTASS
Vascular endothelial growth factor receptor 3 (Homo sapiens), sequence (P35916 whole entry): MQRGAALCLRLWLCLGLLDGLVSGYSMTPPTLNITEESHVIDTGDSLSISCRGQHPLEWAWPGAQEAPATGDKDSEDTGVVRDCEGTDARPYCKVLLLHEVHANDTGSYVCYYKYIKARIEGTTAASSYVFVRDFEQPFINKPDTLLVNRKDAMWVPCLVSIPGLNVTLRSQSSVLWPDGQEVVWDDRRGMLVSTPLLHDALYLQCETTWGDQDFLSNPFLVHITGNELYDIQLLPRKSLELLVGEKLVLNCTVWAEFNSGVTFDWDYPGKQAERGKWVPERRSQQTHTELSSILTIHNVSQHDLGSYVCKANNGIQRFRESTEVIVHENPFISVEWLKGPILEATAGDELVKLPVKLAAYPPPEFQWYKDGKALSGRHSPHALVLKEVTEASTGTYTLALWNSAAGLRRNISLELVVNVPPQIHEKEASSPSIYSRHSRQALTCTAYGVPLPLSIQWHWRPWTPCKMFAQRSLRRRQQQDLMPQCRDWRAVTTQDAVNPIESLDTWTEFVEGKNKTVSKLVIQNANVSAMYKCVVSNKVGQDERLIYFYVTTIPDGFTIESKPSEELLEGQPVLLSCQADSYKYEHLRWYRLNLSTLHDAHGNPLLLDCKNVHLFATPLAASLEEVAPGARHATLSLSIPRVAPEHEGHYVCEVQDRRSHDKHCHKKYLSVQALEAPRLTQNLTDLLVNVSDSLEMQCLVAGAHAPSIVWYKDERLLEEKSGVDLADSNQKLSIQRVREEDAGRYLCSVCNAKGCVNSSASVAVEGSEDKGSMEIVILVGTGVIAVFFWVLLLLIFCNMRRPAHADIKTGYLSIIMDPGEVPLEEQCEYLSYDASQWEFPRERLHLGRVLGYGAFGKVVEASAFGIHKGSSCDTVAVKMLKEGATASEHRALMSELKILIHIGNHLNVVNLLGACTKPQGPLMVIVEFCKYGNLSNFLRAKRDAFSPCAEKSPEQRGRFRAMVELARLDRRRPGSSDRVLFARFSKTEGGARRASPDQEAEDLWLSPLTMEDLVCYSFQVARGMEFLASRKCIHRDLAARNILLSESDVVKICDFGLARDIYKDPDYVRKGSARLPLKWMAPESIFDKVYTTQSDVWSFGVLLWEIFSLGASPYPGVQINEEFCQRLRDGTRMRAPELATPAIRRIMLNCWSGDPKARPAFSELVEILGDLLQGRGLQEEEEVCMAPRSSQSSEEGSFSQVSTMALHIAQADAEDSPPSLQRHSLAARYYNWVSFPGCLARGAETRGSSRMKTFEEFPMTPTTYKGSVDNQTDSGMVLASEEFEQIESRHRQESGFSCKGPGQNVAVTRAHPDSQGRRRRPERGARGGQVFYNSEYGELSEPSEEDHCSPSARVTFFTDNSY

On to `Cc1ccc(C(=O)NC(C)C)cc1-c1ccc(C(=O)NCC2CC2)cc1`, for which the inhibition in [1] was -4.16%; in assay [2], -1.29%; in [3], -1.39%; in [4], -3.14%; in [5] it was -3.6%; in assay [6] it was -3.09%. For the same compound, the inhibition is -3.72% in [7]; -6.3% in assay [8]; -4.59% in [9]; 3.16% in [10]; 4.93% in [11]; -2.88% in assay [12]. For the same compound, the inhibition in assay [13] is 0.01%; in assay [14] it was -5.71%; in [15], 5.33%; in assay [16], 1.2%; in assay [17], 2.58%; in [18], -3.16%. Besides, the inhibition in assay [19] was 0.94%; in [20], -0.23%.

As to `O=C(Nc1n[nH]c2cc(-c3cc(F)ccc3F)ccc12)C1CC1`, the inhibition in [1] stood at 6.78%; in assay [2], 1.23%; in assay [3], 0.65%; in assay [4], 3.53%; in assay [5], 2.03%; in assay [6], 1.92%. Also, the inhibition in [7] is -0.92%; in [8] it was 6.28%; in assay [9] it was 3.5%; in [10], 11.6%; in assay [11] it was 10.9%; in assay [12], 4.33%. Besides, the inhibition was 3.61% in assay [13]; 8.84% in [14]; -2.14% in assay [15]; 0.33% in [16]; 1.03% in [17]; -1.77% in [18]. Besides, the inhibition amounted to 2.78% in assay [19] and 2.47% in [20].
